In all, about 85,000 compounds went through this assay and about 440 (0.52%) showed an effect of 50% or more. Only a selection was taken, and strong results are over-represented in it overall.
Test: In vitro enzyme assay to detect hydrolysis of chlorophenol red-beta-D-[…] directly proportional to the number of Toxoplasma stably expressing beta-galactosidase
Assay type: functional, organism-based, Toxoplasma gondii
Set-up: scale not given: in the data most compounds retested in dose-response had high values

Compound	Percent Effect (50 µM) [%]	Percent Effect (10 µM) [%]
CC(=O)c1c(C)cccc1NCC(=O)N(C)C	-19.59	
CC(Nc1cccc2c1OCCO2)C(=O)Nc1ccc(S(N)(=O)=O)cc1 (stereo not given)		5.712
CCCc1ccc(C(=O)N2CCC(N)CC2)cc1	-1.427	
COc1ccc(C(CO)N(C)Cc2ccncc2)cc1 (stereo not given)	7.987	
Cc1n[nH]c(SCC(=O)NC2CCCCC2)n1	32.19	
CC(C)C(=O)N1CC[C@H]2N(C)CC[C@@]2(C(=O)Nc2ccccc2)CC1		-18.9
O=C(CCOc1cccc(F)c1)N1CCCC(n2cncn2)C1 (stereo not given)		-5.343
Cc1csc(CNCc2c(C)nn(C)c2N2CCOCC2)n1		-26.69
CC(=O)Nc1ncc(S(=O)(=O)N2CCOCC2)s1		-6.42
NC(=O)Cn1cc(NC(=O)N2CCCC(O)C2)cn1 (stereo not given)		-5.248
CC(C)S(=O)(=O)N(C)C(=O)c1cc(Br)c2c(c1)OCO2	10.61	
CCN(CC)C(=O)CN1CCC(N)CC1	-1.204	
CC(=O)NCCNC(=O)c1cc(Cl)c(Cl)n1C	-20.76	
CN(C)C(=O)NCCNc1cccc(Br)c1	-13.02	
O=C1CN(CC(=O)N2CCc3sccc3C2)CCN1	8.555	
COc1cc(Cl)ccc1CN	12.35	
O=C(NCCc1ccccc1F)C1CCNCC1	-5.827	
Cc1c(S(=O)(=O)N2CCOCC2)cc2c(C)cc(=O)n3c2c1CCC3		70.37
O=S(=O)(NCC1(O)CCOc2ccccc21)c1ccc(Br)s1 (stereo not given)		53.2
O[C@@H]1CN(c2nc3ccccc3s2)CC[C@H]1c1ccc2c(c1)OCO2		53.23

Compound	Percent Effect (50 µM) [%]	Percent Effect (10 µM) [%]
NC(=O)C1CCN(CC(=O)Nc2ccc(F)cc2)CC1	-2.359	
Nc1nc(N)nc(CN2CCCC2c2cccs2)n1 (stereo not given)	61.8	
NCc1ccc(CO)cc1	0.7244	
CCC(CNC(=O)Nc1cc(C)nn1C)N1CCCC1 (stereo not given)	-4.617	
CN(CCOCCO)CCOc1ccc(F)cc1	15.3	
CC(NC(=O)NCCCN1CCCCCC1=O)c1nncn1C (stereo not given)		20.07
Cc1noc(C)c1CNC(=O)c1csc(S(N)(=O)=O)c1	-3.715	
CCOc1cccc(NC(=O)NCCN(C)C)n1	-13.49	
Cc1ccc(C(=O)COC(=O)c2cccnc2N)cc1	-8.374	
c1ccc(-c2noc(CN3CCOC(Cn4cccn4)C3)n2)nc1 (stereo not given)		4.093
CC(Nc1ccc(C#N)cn1)c1ccc2c(c1)OCO2 (stereo not given)	3.939	
CN(CCC1CCCO1)Cc1ccc(N(C)C)nc1 (stereo not given)	6.718	
CC(C)N(C)CC(=O)NCCn1cccc1	7.108	
CC(C)(NC(=O)c1ccc(-c2ccc(F)cc2)s1)C(N)=O		16.31
NCc1ccc(C(=O)N2CCN(C3CC3)C(=O)C2)cc1	8.158	
CN(C)C(=O)CNC(CO)c1ccc(Cl)c(F)c1 (stereo not given)	52.18	
CCN1CCN(Cc2c(-c3ccco3)[nH]c3ncccc23)CC1		-25.08
CC(=O)C1CN(C(=O)OC(C)(C)C)CCO1 (stereo not given)	-6.486	
COc1c(C(=O)NCc2cccnc2)nnn1Cc1ccccc1		61.62
O=C(NCCN1CCOCC1)c1cc(-c2ccc(Cl)s2)[nH]n1		52.66

Compound	Percent Effect (50 µM) [%]	Percent Effect (10 µM) [%]
O=C(NC1CC1)C1CCCN1c1ccc2nnnn2n1 (stereo not given)	14.68	
N#Cc1ccc(NCc2cccc(OCC3CCCO3)c2)nc1 (stereo not given)		-17.65
Cc1cc(CNC(=O)CCCN2CCCCC2)ccn1	-5.389	
COc1ccccc1Nc1nc2c(C)nn(C)c2c(=O)n1C		9.981
C1Cc2nc(CCNc3nc(C4CC4)nc4c3CCNCC4)sc2C1		77.67
N#Cc1ccnc(SCC(=O)Nc2ccncc2)c1	98.13	
Oc1cc(C2CCCN(Cc3cccs3)C2)nc(-c2ccccn2)n1 (stereo not given)		33.79
COc1ccc(F)cc1C(=O)N1CCC(CN)CC1	-0.7009	
CCOC(=O)N1CCN(C(=O)c2ccco2)CC1	9.256	
CCN(CC(=O)NC)C(=O)C(C)SC (stereo not given)	23.69	
NC(=O)C1CCN(c2ncnc3ccsc23)CC1	0.8525	
O=C(NCCCN1CCOCC1)c1ccc(-n2ccc3ccccc32)s1		19.43
CC(=O)c1c[nH]c(C(=O)NCc2cccnc2)c1	0.2894	
COc1ccc(C(C)N(C)Cc2c(C(C)(C)C)[nH]c3ncccc23)cc1 (stereo not given)		-0.9197
COCC1CCN(C(=O)CCC2CCNCC2)CC1	-0.227	
COc1ccc(S(=O)(=O)Nc2cnc(N(C)C)nc2)cc1		-8.947
Cc1noc(NC(=O)c2ccc(OC(F)(F)F)cc2)n1		62.71
Cc1oc(-c2ccccc2F)nc1C(=O)N(C)C	-3.464	
NCC(=O)N1CCCC(CCc2ccc(F)c(F)c2)C1 (stereo not given)	39.41	
CCc1nccn1CCNC1CCN(c2nc3ccc(Cl)cc3s2)CC1		59.54
